# Test results as given in PubChem BioAssay (NCATS).
# Results filed as inconclusive are left out. A call without a number means that no potency is given here. Activity calls are given as the source filed them. Unless noted, the call rests on the fitted dose curve; in most records, active means well fitted curve in the direction sought with a large enough effect; inconclusive means small, poorly fitted or top-dose-only effect, or another doubt; inactive means no such curve, though single readings can be large; an effect the other way counts as inactive or inconclusive.
# Columns and labels:
# [1] = HepG2 viability counterscreen (readout 1: protease activity) against the NCATS DSHEA and TCM libraries (AID 1794841);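 further: cells exposed to compounds for about 24 h before the protease read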
# Outline: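 HepG2 cells (1,000 cells/well) attached ~4 h, then treated ~24 h at 37C with substances. Protease activity read by GF-AFC (25 uM final, 30 min, Ex/Em 380/510 nm); ATP content then by CellTiter-Glo luminescence.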
# [2] = molecular target: Glutathione peroxidase 1 (Homo sapiens) (UniProt P07203); experiment: Primary qHTS Assay for Inhibitors of Recombinant Selenoprotein Glutathione Peroxidase 1 (GPX1) (AID 1845191); further: nearly all actives have a fitted effect of over 65% in size; further: potency means the concentration at half of the fitted maximal effect
# Chain of Glutathione peroxidase 1 (Homo sapiens) (P07203 whole entry, looked up): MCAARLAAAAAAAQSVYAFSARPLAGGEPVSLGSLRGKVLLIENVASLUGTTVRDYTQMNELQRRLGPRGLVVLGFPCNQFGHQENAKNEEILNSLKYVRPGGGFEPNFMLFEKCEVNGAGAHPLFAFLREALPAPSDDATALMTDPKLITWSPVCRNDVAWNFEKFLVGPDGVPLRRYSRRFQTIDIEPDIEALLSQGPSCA
# Outline: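 Recombinant GPX1 (10 nM final) was preincubated with compound for 30 min at room temperature, then reacted with 1 mM GSH, 0.5 mM CHP, 0.5 mM NADPH and 100 nM glutathione reductase; NADPH fluorescence (340/450 nm) was read at 0 and 15 min.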
# [3] = molecular target: Cytochrome P450 3A4 (Homo sapiens) (UniProt P08684); experiment: qHTS for inhibitors of CYP3A4 against the NCATS DSHEA and TCM libraries (AID 1919971);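 further: inhibition lowers luminescence from luciferin made by CYP3A4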
# Chain of Cytochrome P450 3A4 (Homo sapiens) (P08684 whole entry, looked up, canonical isoform): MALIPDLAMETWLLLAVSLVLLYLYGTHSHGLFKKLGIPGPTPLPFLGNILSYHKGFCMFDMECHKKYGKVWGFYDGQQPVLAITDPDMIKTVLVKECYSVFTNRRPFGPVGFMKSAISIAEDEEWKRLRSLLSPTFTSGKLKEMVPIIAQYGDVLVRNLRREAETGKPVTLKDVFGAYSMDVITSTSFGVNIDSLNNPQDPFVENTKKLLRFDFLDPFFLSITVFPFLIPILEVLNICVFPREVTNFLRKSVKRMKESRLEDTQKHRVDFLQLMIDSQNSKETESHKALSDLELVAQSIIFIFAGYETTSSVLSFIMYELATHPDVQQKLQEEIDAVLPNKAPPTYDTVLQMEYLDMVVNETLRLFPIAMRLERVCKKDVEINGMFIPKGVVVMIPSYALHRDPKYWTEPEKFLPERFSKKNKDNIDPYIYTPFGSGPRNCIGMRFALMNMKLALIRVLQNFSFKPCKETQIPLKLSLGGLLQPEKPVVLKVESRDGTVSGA
# Outline: (§1)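 Read-out is luminescence after P450-Glo detection (30 min, RT). Before that: 15 min compound–enzyme preincubation, then 30-45 min reaction with 1x NADPH regeneration solution, substrate concentration isoform-specific.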
# [4] = molecular target: Cytochrome P450 2C9 (Homo sapiens) (UniProt P11712); experiment: qHTS for inhibitors of CYP2C9 against the NCATS DSHEA and TCM libraries (AID 1919973); further: potency means the concentration at half of the fitted maximal effect;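 on activity change, negative = inhibition: luminogenic pro-luciferin CYP2C9 substrate turned into luciferin with NADPH regeneration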
# Chain of Cytochrome P450 2C9 (Homo sapiens) (P11712 whole entry, looked up): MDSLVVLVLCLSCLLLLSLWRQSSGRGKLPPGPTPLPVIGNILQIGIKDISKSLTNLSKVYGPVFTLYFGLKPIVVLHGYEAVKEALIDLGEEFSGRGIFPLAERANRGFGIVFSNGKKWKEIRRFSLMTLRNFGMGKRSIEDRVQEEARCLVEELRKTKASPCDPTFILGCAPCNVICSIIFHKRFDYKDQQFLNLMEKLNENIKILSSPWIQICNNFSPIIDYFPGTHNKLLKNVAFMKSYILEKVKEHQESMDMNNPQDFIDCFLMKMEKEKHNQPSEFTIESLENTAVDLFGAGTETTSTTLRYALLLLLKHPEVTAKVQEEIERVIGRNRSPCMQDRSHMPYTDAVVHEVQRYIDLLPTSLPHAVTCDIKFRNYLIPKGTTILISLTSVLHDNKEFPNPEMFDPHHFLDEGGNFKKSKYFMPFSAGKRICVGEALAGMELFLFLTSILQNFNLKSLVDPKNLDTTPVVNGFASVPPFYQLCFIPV
# Outline: as §1
# [5] = molecular target: Cytochrome P450 2C19 (Homo sapiens) (UniProt P33261); experiment: qHTS for inhibitors of CYP2C19 against the NCATS DSHEA and TCM libraries (AID 1919974);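 further: luminescence from luciferin released by CYP2C19 oxidation of a pro-luciferin substrate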
# Chain of Cytochrome P450 2C19 (Homo sapiens) (P33261 whole entry, looked up): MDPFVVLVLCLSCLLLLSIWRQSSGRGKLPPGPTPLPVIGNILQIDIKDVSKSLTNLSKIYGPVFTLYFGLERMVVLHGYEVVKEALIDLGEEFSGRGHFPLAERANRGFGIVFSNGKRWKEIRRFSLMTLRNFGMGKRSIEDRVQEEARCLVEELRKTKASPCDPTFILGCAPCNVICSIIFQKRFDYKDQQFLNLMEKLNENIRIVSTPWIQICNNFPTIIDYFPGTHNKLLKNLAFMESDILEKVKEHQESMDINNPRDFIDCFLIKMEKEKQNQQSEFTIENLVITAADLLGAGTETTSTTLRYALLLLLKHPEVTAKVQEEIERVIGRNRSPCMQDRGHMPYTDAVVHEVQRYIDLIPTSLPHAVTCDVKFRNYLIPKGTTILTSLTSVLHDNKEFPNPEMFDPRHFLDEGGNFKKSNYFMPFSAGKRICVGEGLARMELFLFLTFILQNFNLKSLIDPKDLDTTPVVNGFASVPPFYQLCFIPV
# Outline: as §1
# [6] = KB-3-1 P-gp reporter qHTS against the NCATS DSHEA and TCM libraries (AID 1919975)
# Outline: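 Parental KB-3-1 human cervical adenocarcinoma cells (500 cells/well, DMEM + 10% FBS) were treated with substances for ~72 h at 37C; viability was read by CellTiter-Glo luminescence.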
# [7] = molecular target: Cytochrome P450 1A2 (Homo sapiens) (UniProt P05177); experiment: qHTS for inhibitors of CYPIA2 against the NCATS DSHEA and TCM libraries (AID 1919976); further: potency means the concentration at half of the fitted maximal effect;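 on activity change, negative = inhibition: light from luciferin formed by CYP1A2 from a pro-luciferin substrate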
# Chain of Cytochrome P450 1A2 (Homo sapiens) (P05177 whole entry, looked up): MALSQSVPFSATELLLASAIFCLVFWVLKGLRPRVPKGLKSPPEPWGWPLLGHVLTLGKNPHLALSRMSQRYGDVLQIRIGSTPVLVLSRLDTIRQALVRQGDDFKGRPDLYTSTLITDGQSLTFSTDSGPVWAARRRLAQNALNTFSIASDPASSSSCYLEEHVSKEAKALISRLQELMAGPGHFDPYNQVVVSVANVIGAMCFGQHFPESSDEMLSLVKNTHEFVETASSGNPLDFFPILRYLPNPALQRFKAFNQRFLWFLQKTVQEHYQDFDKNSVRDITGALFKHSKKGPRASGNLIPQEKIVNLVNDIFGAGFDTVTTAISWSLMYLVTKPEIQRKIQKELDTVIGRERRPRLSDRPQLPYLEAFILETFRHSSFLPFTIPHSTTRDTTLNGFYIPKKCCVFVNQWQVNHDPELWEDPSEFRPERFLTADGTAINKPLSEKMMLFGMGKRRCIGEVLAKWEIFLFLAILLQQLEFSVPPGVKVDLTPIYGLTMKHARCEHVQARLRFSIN
# Outline: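 CYP1A2 + luciferin substrate, 100 mM KPO4-type buffer; cmpd 15 min RT; 1x NADPH regen, 30-45 min RT dark; detection reagent 30 min RT; luminescence. Minus-enzyme wells as background; furafylline intraplate control.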
# [8] = qHTS Counterscreen for compound interference against the NCATS DSHEA and TCM libraries (AID 1919978); conditions: firefly luciferase detection reagent interference, luminescence
# Outline: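 D-luciferin (1 uM final) or 100 mM potassium phosphate buffer alone was preincubated 15 min at RT with compounds (19.5 nM to 39.8 uM final). Luciferin detection reagent was then added and luminescence read after 30 min at RT.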
# [9] = Dual reporter qHTS for agonist of Pregnane X Receptor (hPXR) against the NCATS DSHEA and TCM libraries: Fluorescence readout (AID 1920058)
# Outline: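 HepG2 hPXR-Luc, 2000 cells/well, 5 h attach; cpds ~24 h, 37 °C/5% CO2; CellTiter-Fluor 1 h; fluor. Ex/Em 405/540 nm = viability.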
# [10] = molecular target: Nuclear receptor subfamily 1 group I member 2 (Homo sapiens) (UniProt O75469); experiment: Dual reporter qHTS for agonist of Pregnane X Receptor (hPXR) against the NCATS DSHEA and TCM libraries: Luminescence readout (AID 1920059)
# Chain of Nuclear receptor subfamily 1 group I member 2 (Homo sapiens) (O75469 whole entry, looked up): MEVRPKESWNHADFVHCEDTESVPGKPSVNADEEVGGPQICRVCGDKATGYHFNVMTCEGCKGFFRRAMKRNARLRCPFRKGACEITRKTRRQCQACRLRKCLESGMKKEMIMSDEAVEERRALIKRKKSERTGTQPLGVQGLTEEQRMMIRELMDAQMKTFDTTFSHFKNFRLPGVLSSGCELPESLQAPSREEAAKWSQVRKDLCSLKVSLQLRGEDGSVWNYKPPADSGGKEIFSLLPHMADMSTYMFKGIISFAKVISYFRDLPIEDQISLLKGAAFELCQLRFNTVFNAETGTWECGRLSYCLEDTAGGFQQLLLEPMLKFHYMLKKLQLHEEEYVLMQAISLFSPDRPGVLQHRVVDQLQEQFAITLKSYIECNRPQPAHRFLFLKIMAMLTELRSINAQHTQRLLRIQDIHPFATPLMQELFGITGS
# Outline: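 hPXR-LucHepG2 cells in phenol red-free DMEM with 5% charcoal-stripped FBS, 2000 cells/well, attached 5 h, then exposed 24 h at 37C to compounds; rifampicin as positive agonist control (2.8 nM–92 uM). Luciferase luminescence read.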
# [11] = molecular target: Nuclear receptor subfamily 1 group I member 2 (Homo sapiens) (UniProt O75469); experiment: Dual reporter qHTS for antagonist of Pregnane X Receptor (hPXR) against the NCATS DSHEA and TCM libraries: Luminescence Readout (AID 1920060);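 further: HepG2 cells carrying hPXR luciferase reporter stimulated with rifampicin at 2 µM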
# Outline: (§2)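 HepG2 hPXR-Luc, 2000 cells/well, charcoal-stripped FBS medium; 5 h attach; RIF 2 uM final; 24 h 37C/5% CO2; CellTiter-Fluor 1 h, fluor 405/540; ONE-Glo 30 min RT, lum.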
# [12] = Dual reporter qHTS for antagonist of Pregnane X Receptor (hPXR) against the NCATS DSHEA and TCM libraries: Fluorescence Readout (AID 1920061)
# Outline: as §2
# [13] = qHTS profiling for inhibitors of Plasmodium falciparum proliferation (AID 504749); further: nearly all actives have a fitted effect of over 60% in size; further: potency means the concentration at half of the fitted maximal effect; conditions: P. falciparum in erythrocytes, SYBR Green DNA, 72 h
# Outline: (§3)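 Parasite proliferation within erythrocytes, 72 h exposure. Endpoint: SYBR Green I fluorescence after overnight lysis at room temperature. Controls: 0.29 uM artemisinin, DMSO.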
# 3D7 = experiment: as above; conditions: P. falciparum in erythrocytes, SYBR Green DNA, 72 h; series mostly up to 28.7 µM
# Outline: as §3
# [14] = molecular target: Phospholipid hydroperoxide glutathione peroxidase GPX4 (Homo sapiens) (UniProt P36969); experiment: Primary qHTS Assay for Inhibitors of Recombinant Selenoprotein Glutathione Peroxidase 4 (GPX4) (AID 1845192); further: nearly all actives have a fitted effect of over 65% in size; further: potency means the concentration at half of the fitted maximal effect
# Chain of Phospholipid hydroperoxide glutathione peroxidase GPX4 (Homo sapiens) (P36969 whole entry, looked up): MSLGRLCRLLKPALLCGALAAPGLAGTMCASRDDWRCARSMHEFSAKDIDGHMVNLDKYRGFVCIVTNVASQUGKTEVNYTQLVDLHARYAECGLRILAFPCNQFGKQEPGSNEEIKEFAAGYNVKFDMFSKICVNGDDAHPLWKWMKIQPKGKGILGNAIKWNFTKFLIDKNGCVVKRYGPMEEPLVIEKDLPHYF
# Outline: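 GR-coupled readout: 100 nM GR, 1 mM GSH, 0.5 mM NADPH; NADPH fluorescence (ex 340/em 450 nm) read at t=0 and after 15 min RT. GPX4 200 nM, preincubated 30 min with compound; substrate 0.5 mM CHP.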
# 7G8 = experiment: qHTS profiling for inhibitors of Plasmodium falciparum proliferation (AID 504749); further: nearly all actives have a fitted effect of over 60% in size; further: potency means the concentration at half of the fitted maximal effect; conditions: P. falciparum in erythrocytes, SYBR Green DNA, 72 h; series mostly up to 28.7 µM
# Outline: as §3
# [15] = qHTS drug screen for cell cycle checkpoint inhibitors in PARPi-resistant BRCA-mutant ovarian cancer cell lines. (AID 1963452; calls by dose curve); conditions: PEO1/OlaR viability, CellTiter-Glo luminescence, 96 h, stronger effect = lower value
# Outline: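 PEO1, PEO4 and PEO1/OlaR ovarian cancer cells, 600 per well, exposed 96 h at 37C to a dilution series. Viability read by CellTiter-Glo luminescence, normalized to DMSO and empty wells; activity summarized as Z-AUC.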
# [16] = at 28.7 µM (top of the series), parasite line A
# [17] = at 28.7 µM (top of the series), parasite line B
smiles,measurement,setting,value
CC/C=C\C/C=C\C/C=C\C/C=C\C/C=C\CCCC(=O)O,outcome,[1],inactive
same,Potency,[2],inactive
same,outcome,[3],inactive
same,Potency,[4],inactive
same,Potency,[5],inactive
same,outcome,[6],inactive
same,Potency,[7],inactive
same,max response,[8],0.593% (inactive)
same,outcome,[9],inactive
same,Potency,[10],inactive
same,outcome,[11],inactive
same,outcome,[12],inactive
same,"activity, negative = inhibition",[13]; [16],-4.56% (inactive)
same,"activity, negative = inhibition",[13]; [17],-6.54% (inactive)
same,Potency,3D7,inactive
CCN1C(=O)NC(c2ccccc2)C1=O (stereo unspecified),Potency,[2],inactive
same,Potency,[14],inactive
CC(C)[C@@H](C)/C=C/[C@@H](C)[C@H]1CC[C@H]2/C(=C/C=C3\C[C@@H](O)CC[C@@H]3C)CCC[C@]12C,Potency,[2],inactive
Cc1cc(O)c2c(c1)O[C@@]1(C)CC[C@H]3C(C)(C)CCCC34CO[C@@H]2[C@H]41 (stereo partly specified),Potency,[2],inactive
CC(C)(O/N=C(\C(=O)N[C@@H]1C(=O)N2C(C(=O)[O-])=C(C[n+]3ccccc3)CS[C@H]12)c1csc(N)n1)C(=O)O,Potency,[2],7.85 µM (active)
OC[C@@H](O)C(O)[C@H](O)CO,Potency,[2],inactive
same,Potency,[14],inactive
CC/C=C\C/C=C\C/C=C\CCCCCCCC(=O)O,outcome,[1],inactive
same,Potency,[4],7.94 µM (active)
same,outcome,[6],inactive
same,Potency,[7],inactive
same,max response,[8],-1.87% (inactive)
same,outcome,[9],inactive
same,Potency,[10],inactive
same,outcome,[11],inactive
same,outcome,[12],inactive
same,"activity, negative = inhibition",[13]; [16],-1.47% (inactive)
same,"activity, negative = inhibition",[13]; [17],-1.74% (inactive)
same,Potency,3D7,inactive
CCCCC/C=C\C/C=C\C/C=C\CCCCC(=O)O,"activity change, negative = inhibition",[1],15.8% [at 3.42 µM] (inactive)
same,Potency,[2],inactive
same,Potency,[14],8.91 µM (active)
same,"activity change, negative = inhibition",[3],10.3% [at 4.27 µM] (inactive)
same,"activity change, negative = inhibition",[4],-2.07% [at 4.27 µM] (inactive)
same,"activity change, negative = inhibition",[5],19.3% [at 4.27 µM] (inactive)
same,"activity change, negative = inhibition",[6],-0.723% [at 3.26 µM] (inactive)
same,"activity change, negative = inhibition",[7],7.42% [at 4.62 µM] (inactive)
same,max response,[8],-1.8% (inactive)
same,activation,[10],-11.8% [at 5 µM] (inactive)
same,"activity change, negative = inhibition",[11],-11% [at 5 µM] (inactive)
same,"activity change, negative = inhibition",[12],4.34% [at 5 µM] (inactive)
same,"activity, negative = inhibition",[13]; [16],-2.11% (inactive)
same,"activity, negative = inhibition",[13]; [17],-8.25% (inactive)
same,Potency,3D7,inactive
Oc1cccc(O)c1O,outcome,[1],inactive
same,Potency,[5],inactive
same,outcome,[6],inactive
same,Potency,[7],inactive
same,max response,[8],-3.78% (inactive)
same,outcome,[9],inactive
same,Potency,[10],inactive
same,outcome,[11],inactive
same,outcome,[12],inactive
same,"activity, negative = inhibition",[13]; [16],-26.1% (inactive)
same,"activity, negative = inhibition",[13]; [17],-8.69% (inactive)
C[C@@H]1O[C@@H]1P(=O)(O)O,Potency,[2],11.1 µM (active)
O=C(O)/C=C/c1ccccc1,outcome,[1],inactive
same,Potency,[2],inactive
same,Potency,[14],inactive
same,outcome,[3],inactive
same,Potency,[4],inactive
same,Potency,[5],inactive
same,outcome,[6],inactive
same,Potency,[7],inactive
same,max response,[8],-1.31% (inactive)
same,outcome,[9],inactive
same,Potency,[10],inactive
same,outcome,[11],inactive
same,outcome,[12],inactive
same,"activity, negative = inhibition",[13]; [16],-6.43% (inactive)
same,"activity, negative = inhibition",[13]; [17],4.85% (inactive)
same,Potency,3D7,inactive
same,Potency,7G8,inactive
NC[C@@H]1CC[C@@H](N)[C@@H](O[C@H]2[C@H](O)[C@@H](O[C@H]3O[C@H](CO)[C@@H](O)[C@H](N)[C@H]3O)[C@H](N)C[C@@H]2N)O1,Potency,[2],inactive
CC/C=C\C/C=C\C/C=C\C/C=C\C/C=C\C/C=C\CCC(=O)O,outcome,[1],inactive
same,Potency,[2],inactive
same,outcome,[3],inactive
same,Potency,[4],inactive
same,outcome,[6],inactive
same,Potency,[7],inactive
same,max response,[8],-0.949% (inactive)
same,outcome,[9],inactive
same,Potency,[10],inactive
same,outcome,[11],inactive
same,outcome,[12],inactive
same,"activity, negative = inhibition",[13]; [16],-24.9% (inactive)
same,"activity, negative = inhibition",[13]; [17],-13.6% (inactive)
same,Potency,3D7,inactive
same,Potency,7G8,12.6 µM (active)
CCC(Oc1ccccc1)C(=O)N[C@@H]1C(=O)N2[C@@H]1SC(C)(C)[C@@H]2C(=O)O (stereo partly specified),Potency,[2],inactive
same,Potency,[14],31.6 µM (active)
Cc1ncc(C[n+]2csc(CCO)c2C)c(N)n1,outcome,[1],inactive
same,Potency,[2],inactive
same,Potency,[14],inactive
same,outcome,[3],inactive
same,outcome,[6],inactive
same,max response,[8],-0.256% (inactive)
same,outcome,[9],inactive
same,Potency,[10],inactive
same,outcome,[12],inactive
same,"activity, negative = inhibition","[13]; at 12.8 µM (top of the series), parasite line A",5.7% (inactive)
same,"activity, negative = inhibition","[13]; at 12.8 µM (top of the series), parasite line B",7.59% (inactive)
same,Potency,3D7,inactive
same,Potency,7G8,inactive
CC[C@H](CC[C@@H](C)[C@H]1CC[C@H]2[C@@H]3CC=C4C[C@@H](O)CC[C@]4(C)[C@H]3CC[C@]12C)C(C)C,outcome,[1],inactive
same,Potency,[2],inactive
same,Potency,[14],inactive
same,outcome,[6],inactive
same,max response,[8],-1.45% (inactive)
same,outcome,[9],inactive
same,Potency,[10],inactive
same,outcome,[11],inactive
same,outcome,[12],inactive
same,Z-AUC,[15],0.987 (inactive)
same,Z-AUC,[15]; measured here: PEO1 parental Z-AUC,0.643
same,Z-AUC,[15]; measured here: PEO4 Z-AUC,0.776
CO/N=C(\C(=O)N[C@@H]1C(=O)N2C(C(=O)O)=C(CSc3nnnn3C)CS[C@H]12)c1csc(N)n1,Potency,[2],11.4 µM (active)
CCCCCCCCCCCC(=O)OCC(O)CO (stereo unspecified),outcome,[1],inactive
same,Potency,[2],inactive
same,Potency,[14],inactive
same,outcome,[3],inactive
same,Potency,[4],inactive
same,outcome,[6],inactive
same,max response,[8],2.27% (inactive)
same,outcome,[9],inactive
same,Potency,[10],inactive
same,outcome,[11],inactive
same,outcome,[12],inactive
same,"activity, negative = inhibition",[13]; [16],0.724% (inactive)
same,"activity, negative = inhibition",[13]; [17],-1.86% (inactive)
same,Potency,3D7,inactive
same,Potency,7G8,inactive
CC1=CCC2CC1C2(C)C (stereo unspecified),outcome,[1],inactive
same,outcome,[3],inactive
same,Potency,[4],inactive
same,outcome,[6],inactive
same,Potency,[7],3.55 µM (active)
same,max response,[8],3.27% (inactive)
same,outcome,[9],inactive
same,Potency,[10],inactive
same,outcome,[11],inactive
same,outcome,[12],inactive
same,"activity, negative = inhibition",[13]; [16],10.5% (inactive)
same,"activity, negative = inhibition",[13]; [17],12.9% (inactive)
same,Potency,3D7,inactive
same,Potency,7G8,inactive
